The nature of test [1]: compound effects on differentiated 3T3-L1 adipocyte viability – cell-based, 3T3-L1 adipocytes, calcein-AM fluorescence, 48 h, basal, profiling panel (AID 1163). The conditions noted are these: 3T3-L1 adipocytes viability, higher = more signal.
Test [2] is described as follows: compound effects on hepatocellular carcinoma cell viability – HepG2, calcein-AM fluorescence, 48 h, basal, profiling panel (AID 1164). The conditions noted are these: higher = more signal.
The nature of test [3]: compound effects on multiple myeloma cell viability – MM1S, calcein-AM fluorescence, 48 h, basal, profiling panel (AID 1165).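 Note: viability of MM1S multiple myeloma cells under basal unstimulated conditions.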 The following applies: higher = more signal.
The nature of test [4]: calcein-AM signal in unstimulated myeloma cells – cell-based, calcein-AM fluorescence, 48 h, PK04 Diversity Set, profiling panel (AID 1166).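 Note: cells grown under basal conditions without added stimulus.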 The conditions noted are these: RPMI8226 myeloma viability, higher = more signal.
A short description of test [5]: JC-1 mitochondrial signal, unstimulated HepG2 cells – cell-based, JC-1 fluorescence, 24 h, 100 nL compound, profiling panel (AID 1167). The conditions noted are these: HepG2 mitochondrial potential, higher = more signal.
A short description of test [6]: JC-1 mitochondrial signal, unstimulated adipocytes – cell-based, JC-1 fluorescence, 3T3-L1 adipocytes, 24 h, 100 nL compound, profiling panel (AID 1168). The following applies: JC-1 mitochondrial fluorescence, higher = more signal, called active from +8 up or from −8 down.
Test [7] can be described thus: JC-1 mitochondrial signal, unstimulated myeloma cells – cell-based, JC-1 fluorescence, RPMI8226, 24 h, 100 nL compound, profiling panel (AID 1169). The following applies: JC-1 mitochondrial potential fluorescence, higher = more signal.
Test [8] is described as follows: JC-1 mitochondrial signal, unstimulated MM1S myeloma – cell-based, JC-1 fluorescence, 24 h, 100 nL compound, profiling panel (AID 1170). The conditions noted are these: MM1S mitochondrial potential, higher = more signal.
A short description of test [9]: resazurin metabolic signal in A549 cells – cell-based, resazurin fluorescence, 24 h, PK04 Diversity Set, profiling panel (AID 1171). The following applies: A549 viability, higher = more signal, called active from +8 up or from −8 down. In general terms: Alamar Blue is a resazurin reagent that responds to reducing activity.
Test [10] can be described thus: resazurin metabolic signal in HepG2 cells – cell-based, resazurin fluorescence, 24 h, PK04 Diversity Set, profiling panel (AID 1172). The conditions noted are these: HepG2 viability, higher = more signal.
A short description of test [11]: budding yeast growth changes without added modifier – OD600, strain BY4716, 24 h, basal condition, primary screen (AID 1173). The following applies: S. cerevisiae BY4716 growth, OD600, 24 h; higher = more signal, called active from +8 up or from −8 down.
A short description of test [12]: viability profiling in MM1S myeloma cells – cell-based, resazurin fluorescence, basal, 24 h, PK04 Diversity Set, profiling panel (AID 1174). The following applies: higher = more signal, called active from +8 up or from −8 down.
Test [13] has as its target Dihydroorotate dehydrogenase (quinone), mitochondrial (Plasmodium falciparum (isolate 3D7)) (UniProt Q08210). In words: inhibition of P. falciparum DHODH – biochemical, C-terminal His tag, absorbance 600 nm, primary screen (AID 1175).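 Note: recombinant parasite enzyme with a five histidine tag at its C terminus.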 The following applies: PfDHODH enzyme, DCIP absorbance 600 nm; higher = more signal, called active from +8 up or from −8 down.
The nature of test [14]: growth modulation of vineyard yeast isolate – strain RM11-1a, OD600, basal, 24 h, primary screen (AID 1177).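 Note: cultures grown under basal conditions with no added stressor.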 The following applies: S. cerevisiae RM11-1a growth, OD600, 24 h; higher = more signal, called active from +8 up or from −8 down.
Test [15] is described as follows: growth of efflux-deficient E. coli DRC39 – strain DRC39, OD650, 24 h, E. coli filamentation inducers, primary screen (AID 1178).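 Note: growth measured as culture turbidity by optical density at 650 nm.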 The conditions noted are these: E. coli DRC39 acrAB, higher = more signal, called active from +8 up or from −8 down.
The nature of test [16]: growth of efflux-deficient E. coli DRC39 – strain DRC39, OD650, 48 h, E. coli filamentation inducers, primary screen (AID 1179).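 Note: screen aims at cell division blockers that make cells filament.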 The conditions noted are these: E. coli DRC39 delta-acrAB growth, higher = more signal, called active from +8 up or from −8 down.
The nature of test [17]: viability profiling in RPMI8226 myeloma cells – cell-based, resazurin fluorescence, basal, 24 h, PK04 Diversity Set, profiling panel (AID 1180).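 Note: RPMI8826 multiple myeloma cell line at 5000 cells per well.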 The conditions noted are these: higher = more signal.
For test [18], the target named is E3 ubiquitin-protein ligase XIAP (Homo sapiens) (UniProt P98170). In words: small molecules binding XIAP protein – biophysical, small-molecule microarray, fluorescence 635 nm, primary screen (AID 1181).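 Note: score merges 667 nm emission and signal to noise over triplicate slides.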 The conditions noted are these: higher = more signal.
Sequence of E3 ubiquitin-protein ligase XIAP (Homo sapiens) (P98170 whole entry, looked up, the tested form may be a part): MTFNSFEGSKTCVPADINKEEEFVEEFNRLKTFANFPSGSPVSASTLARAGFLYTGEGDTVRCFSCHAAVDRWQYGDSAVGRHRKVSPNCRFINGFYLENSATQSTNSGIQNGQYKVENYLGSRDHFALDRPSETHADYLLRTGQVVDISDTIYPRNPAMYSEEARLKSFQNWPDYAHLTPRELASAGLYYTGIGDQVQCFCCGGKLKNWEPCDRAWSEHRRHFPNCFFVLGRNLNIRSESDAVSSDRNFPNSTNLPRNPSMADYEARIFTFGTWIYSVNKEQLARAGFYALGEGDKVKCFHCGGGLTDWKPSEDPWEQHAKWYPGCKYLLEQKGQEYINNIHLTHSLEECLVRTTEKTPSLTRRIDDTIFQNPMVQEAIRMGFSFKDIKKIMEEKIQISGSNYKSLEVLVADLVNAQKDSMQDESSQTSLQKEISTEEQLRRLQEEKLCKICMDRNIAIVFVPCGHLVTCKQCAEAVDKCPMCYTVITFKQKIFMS
Test [19] has as its system XIP peptide (Xip251-270) binding. In words: XIP fragment 251-270 binding compounds – biochemical, small-molecule microarray, fluorescence 635/667 nm, 0.1 µg/mL protein, primary screen (AID 1182). The following applies: fluorescent protein binding, 635 nm, higher = more signal, called active from +8 up or from −8 down.
In a further test the test system is XIP peptide (Xip251-270). The test can be described thus: compounds binding XIP fragment 251-270 – biochemical, small-molecule microarray, fluorescence 635/667 nm, 0.5 µg/mL protein, primary screen (AID 1183). The conditions noted are these: fluorescence 635 nm, higher = more signal.

The values below come from PubChem BioAssay.

Molecules are shown by their SMILES. Calls of active or inactive are those of the source.

Sequence of Dihydroorotate dehydrogenase (quinone), mitochondrial (Plasmodium falciparum (isolate 3D7)) (Q08210 whole entry, looked up): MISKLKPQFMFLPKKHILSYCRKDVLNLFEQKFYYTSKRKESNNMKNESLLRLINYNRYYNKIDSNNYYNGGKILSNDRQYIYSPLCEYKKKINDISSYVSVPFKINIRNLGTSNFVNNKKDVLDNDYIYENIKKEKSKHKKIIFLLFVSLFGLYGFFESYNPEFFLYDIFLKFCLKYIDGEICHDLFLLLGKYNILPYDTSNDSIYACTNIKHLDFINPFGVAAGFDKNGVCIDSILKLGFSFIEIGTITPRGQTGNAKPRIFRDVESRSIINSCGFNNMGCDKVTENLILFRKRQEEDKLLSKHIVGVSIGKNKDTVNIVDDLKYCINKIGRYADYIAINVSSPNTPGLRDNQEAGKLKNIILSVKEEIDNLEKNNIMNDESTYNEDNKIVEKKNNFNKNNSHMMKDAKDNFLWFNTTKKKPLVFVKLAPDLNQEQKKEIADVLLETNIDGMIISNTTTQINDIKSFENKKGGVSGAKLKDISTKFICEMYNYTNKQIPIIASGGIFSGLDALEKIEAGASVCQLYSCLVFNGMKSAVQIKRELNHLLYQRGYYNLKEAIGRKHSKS

In the case of `C=CCC(OC(C)=O)[C@@H]1[C@@H](N(Cc2ccc(-c3cccc(C(F)(F)F)c3)o2)C(=O)c2ccc(-c3ccccc3)cc2)c2cc(OCCCO)ccc2N1C(=O)Cc1ccc(OC)cc1` (stereo not given in full), the z-score was 0.935 in [1]; 1.29 in test [2]; 1.18 in test [3]; 0.72 in test [4]; 3.72 in [5]; 0.0243 (inactive) in [6]. For the same compound, the z-score in test [7] was -0.598; in [8] it was 1.36; in test [9], 0.797 (inactive); in [10] it was 0.421; in test [11], 0.0438 (inactive); in [12], 1.29 (inactive). Also, the z-score is -0.93 (inactive) in test [14], 1.98 (inactive) in [15], 1.21 (inactive) in [16] and 1.32 in test [17]. Further, the composite z-score was 0.0258 (inactive) in test [13], -0.0525 in test [18], 0.163 (inactive) in test [19] and -0.653 in the test on XIP peptide (Xip251-270).
In the case of `COCCOC(=O)N1C(=O)[C@@]2(c3cc(C#CC4(O)CCCCCC4)ccc31)[C@H](C(=O)NC[C@H](O)c1ccccc1)[C@H]1C(=O)O[C@H](c3ccccc3)[C@H](c3ccccc3)N1[C@@H]2c1ccccc1OCCO`, the z-score was 1.76 in test [1]; -1.41 in test [2]; -3.26 in test [3]; -3.76 in [4]; -1.3 in test [5]; 0.951 (inactive) in test [6]. The z-score in [7] was -0.939; in [8], -1.75; in [9] it was -0.0869 (inactive); in [10], -0.0252; in test [11] it was 1.26 (inactive); in test [12], -1.35 (inactive). The z-score in test [14] is 3.05 (inactive); in [15], 0.634 (inactive); in test [16], 1.05 (inactive); in test [17] it was -1.93. Also, the composite z-score in test [13] is 0.811 (inactive); in [18], -0.105; in test [19], 0.551 (inactive); in the test on XIP peptide (Xip251-270) it was 0.751.
For the compound `COC(=O)c1c(CC[C@@H](CO)NC(=O)Nc2ccc(OC)cc2)oc(C(=O)Cc2ccccc2)c1C(=O)OC`, the z-score in test [1] was 1.01; in test [2], -0.255; in test [3] it was -0.581; in test [4], 0.141; in test [5] it was -0.115; in [6] it was 0.695 (inactive). For the same compound, the z-score in [7] is -0.204; in test [8], 0.212; in test [9] it was 0.367 (inactive); in test [10] it was -0.325; in [11] it was -2.3 (inactive); in test [12], 0.955 (inactive). Besides, the z-score in [14] was 1.22 (inactive); in [15] it was 1.46 (inactive); in [16] it was 0.987 (inactive); in test [17], 0.173. The composite z-score in test [13] is -1.09 (inactive); in test [18], -0.0525; in [19], 0.684 (inactive); in the test on XIP peptide (Xip251-270), 0.678.
Turning to `O=C(NC1CC1)[C@@H]1c2ccccc2C(=O)N(Cc2ccccc2C(F)(F)F)[C@H]1c1ccc(CO)cc1`, the z-score in test [1] is 1.59; in [2], 0.0356; in test [3] it was -0.124; in test [4] it was 0.702; in test [5] it was 1.26; in test [6] it was 0.387 (inactive). For the same compound, the z-score in test [7] was -0.0417; in [8], 0.65; in [9], 1.99 (inactive); in [10], 0.187; in [11], -0.844 (inactive); in test [12], 1.55 (inactive). The z-score in [14] is -0.615 (inactive); in test [15] it was 0.487 (inactive); in [16] it was -0.152 (inactive); in test [17], 1.98. Moreover, the composite z-score in test [13] was 0.209 (inactive); in [18], -0.0848; in test [19], 0.62 (inactive); in the test on XIP peptide (Xip251-270), 0.618.
Take `COc1ccc([Si](C)(C)[C@@H]2[C@@H](CCn3cc([C@H](O)c4ccccc4)nn3)O[C@]3(C(=O)N(C)c4c(Br)cc(C)cc43)[C@H]2C)cc1`: the z-score in test [1] was 1.49; in test [2] it was -4.5; in [3], -2.72; in test [4], -4.42; in test [5] it was -1.11; in test [6] it was 2.39 (inactive). Also, the z-score was -1.06 in [7]; -1.2 in test [8]; -2.49 (inactive) in [9]; -3.66 in test [10]; -1.39 (inactive) in test [11]; -8.35 (active) in test [12]. The z-score is -2.42 (inactive) in test [14], 2.5 (inactive) in test [15], 2.83 (inactive) in [16] and -6.23 in test [17]. For the same compound, the composite z-score in test [13] is -0.973 (inactive); in test [18], 0.382; in [19], 0.512 (inactive); in the test with XIP peptide (Xip251-270) it was 0.202.
